# High-throughput results from PubChem.
# Only some compounds are listed: those with a hit (about 1.5% of all), similar ones and a draw of the others.
# GLD-1 TGE inh: GLD-1-TGE RNA interaction inhibition (C. elegans); purified GLD-1 + fluorescein TGE RNA, fluorescence polarization; inhibition, % at 5.96 µM; 320,000 tested, 0.44% active; AID 2280;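 active = percent inhibition above a per-plate cutoff, the plate mean of test compounds plus 3 SD, cut at about 30% in these data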;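 note: 0% = DMSO wells with GLD-1 and probe and 100% = wells lacking GLD-1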
# Target sequence (Q17339 whole entry, looked up): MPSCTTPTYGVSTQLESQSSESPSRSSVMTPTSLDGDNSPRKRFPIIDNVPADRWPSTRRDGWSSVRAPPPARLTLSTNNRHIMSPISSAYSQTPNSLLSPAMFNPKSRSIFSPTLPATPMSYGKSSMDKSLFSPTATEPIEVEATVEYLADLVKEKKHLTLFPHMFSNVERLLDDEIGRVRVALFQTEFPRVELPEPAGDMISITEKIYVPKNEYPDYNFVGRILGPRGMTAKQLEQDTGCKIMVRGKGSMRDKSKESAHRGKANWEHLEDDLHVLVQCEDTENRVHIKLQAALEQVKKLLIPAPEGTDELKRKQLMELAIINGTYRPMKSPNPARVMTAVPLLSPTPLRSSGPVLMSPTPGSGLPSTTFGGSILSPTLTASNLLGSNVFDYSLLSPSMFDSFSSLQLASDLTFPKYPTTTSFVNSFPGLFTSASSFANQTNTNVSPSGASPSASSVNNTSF
# BCLXL inh: blocks human Bcl-xL binding to Bim BH3 peptide | AID 2129 | inhibition, % at 10.9 µM | GST-Bcl-xL / FITC-Bim BH3 peptide fluorescence polarization | 320,000 tested, 0.7% active;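 active = inhibition above the mean of all tested compounds plus 3 SD, cutoff set per campaign, cut at about 30% in these data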;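 note: 0% = DMSO wells and 100% = unlabeled Bim-BH3 peptide competitor; inhibitors lower millipolarization by displacing the labeled peptide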
# Target sequence (Q07817 whole entry, looked up): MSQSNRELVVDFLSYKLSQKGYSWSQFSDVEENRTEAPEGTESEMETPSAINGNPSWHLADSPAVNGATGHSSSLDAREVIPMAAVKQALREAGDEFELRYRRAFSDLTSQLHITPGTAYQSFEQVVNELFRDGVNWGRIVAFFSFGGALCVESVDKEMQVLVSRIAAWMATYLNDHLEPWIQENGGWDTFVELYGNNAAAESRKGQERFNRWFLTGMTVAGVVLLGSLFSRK
# IDE act: activators of human insulin-degrading enzyme in cells. P14735. HEK cells, FAbeta-B cleavage, fluorescence polarization; 0% vehicle, 100% cell-free pure enzyme wells. activation, % at 5.96 µM. 340,000 tested, 0.073% active. AID 493087;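 active = activation above the mean of all tested compounds plus 3 SD, set per screening campaign, cut at about 17% in these data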
# MCL1-BIM inh: inhibitors of human MCL1 binding to BIM-BH3 peptide; AID 2057; inhibition, % at 10.9 µM; 320,000 tested, 0.68% active; GST-MCL1 / FITC-Bim-BH3 fluorescence polarization; Q07820;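 active = inhibition above the mean inhibition of all tested compounds plus 3 SD, set per campaign, cut at about 40% in these data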;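 note: 0% = DMSO wells and 100% = unlabeled Bim-BH3 peptide control; higher means more loss of mP so more displacement of Bim peptide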
# IDE inh: inhibits human insulin-degrading enzyme in HEK cells; 320,000 tested, 0.41% active; inhibition, % at 5.59 µM; P14735; AID 434962; FAbetaB cleavage, fluorescence polarization;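 active = percent inhibition above the average of all tested compounds plus 3 SD, set per screening campaign, cut at about 16% in these data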;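 note: IDE supplied by intact live HEK cells; FP after avidin binding of uncleaved biotin substrate so inhibition keeps polarization high; 0% = DMSO wells and 100% = 60 µM reference IDE inhibitor Ii1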
# MEX-5 binding: C. elegans MEX-5 TCR-2 RNA binding activity | MEX-5/FITC-TCR2 RNA binding, fluorescence polarization; stronger effect = lower value | 300,000 tested, 0.38% active | activity score (negative = inhibition of binding), % at 10 µM | AID 1832;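 active = inhibition past about -25% in most replicates, and total fluorescence under double the plate's negative control median, limit read from the data; inconclusive = replicates evenly split on the limit, or fluorescence at least double controls; inactive = too little inhibition in most replicates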;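 note: 0% = DMSO and -100% = 5 µM competing unlabeled TCR2 RNA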
# Bcl-xL conf: Bcl-xL (human) inhibition, MCL1 counter-screen confirmation; inhibition, % at 10.9 µM; 1,700 tested, 54% active; shares compounds with MCL1-BIM inh; AID 2166; GST-Bcl-xL / FITC-Bim BH3 peptide FP binding;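 active = inhibition above a cutoff equal to the mean inhibition of all tested compounds plus 3 SD, cut at about 30% in these data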;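 note: 0% = DMSO wells and 100% = unlabeled Bim BH3 control peptide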
# MCL1 inh confirm: MCL1-BIM-BH3 interaction inhibition, confirmation; shares compounds with MCL1-BIM inh; GST-MCL1 / FITC-Bim-BH3 fluorescence polarization; inhibition, % at 10.9 µM; 1,700 tested, 61% active;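 active = inhibition above the average of all tested compounds plus 3 SD, cut at about 40% in these data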;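 note: 0% = DMSO wells and 100% = unlabeled Bim-BH3 control peptide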
# GLD-1 TGE cf: confirmation of C. elegans GLD-1 TGE RNA binding inhibitors | shares compounds with GLD-1 TGE inh | GLD-1/FL-TGE RNA fluorescence polarization, biochemical | inhibition, % at 5.96 µM | 550 tested, 10% active;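 active = average inhibition across triplicates above the hit cutoff set in the primary screen, cut at about 32% in these data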;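 note: 0% = GLD-1 with RNA probe and DMSO and 100% = wells lacking GLD-1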
# * = called active by the depositor; ? = inconclusive; · = not tested or not shown; + = active, no number.
SMILES,GLD-1 TGE inh,BCLXL inh,IDE act,MCL1-BIM inh,IDE inh,MEX-5 binding,Bcl-xL conf,MCL1 inh confirm,others
COc1cc(NC(=O)C2CCCCC2)c(OC)cc1NC(=O)c1ccccc1,1.2,8.1,2.2,8.6,-2.0,0.2,·,·,
O=C1c2ccccc2OC2(C=Cc3ccccc3O2)N1Cc1ccccc1 (stereo not given),5.7,-0.8,-4.7,-4.8,-0.4,0.1,·,·,
COc1ccc(/C=C2\SC(N)=NC2=O)cc1Br,-11.0,3.2,3.4,22.8,3.8,-8.6,·,·,
COc1cc(OC)c(OC)cc1/C=C1/Cc2ccccc2C1=O,-74.7,18.3,-8.1,111.5*,5.3,?,84.5*,102.8*,
COC(=O)CCC(=O)OC1(C)C(=O)C=C2C=C(C3CC3)N(CC(C)C)C=C2C1=O (stereo not given),·,·,·,·,·,-6.2,·,·,
COc1ccc(CCNc2nc(C)nc3c2nnn3Cc2ccccc2)cc1OC,-2.3,3.2,5.7,-0.3,-3.8,0.9,·,·,
Nc1c2c(=O)[nH]c(O)cc2nn1-c1ccccc1,·,·,-0.1,·,·,·,·,·,
O=C1C2=C(SCCS2)C(=O)N1CCCO,74.9*,86.9*,6.8,91.5*,-3.8,-21.9,73.6*,94.3*,GLD-1 TGE cf=49.0*
COCCNC(=O)/C(C#N)=C/c1cc(Br)c(O)c(OC)c1,-13.6,-5.7,-0.2,-11.2,4.1,4.4,·,·,
COc1cc(NC(C)C(=O)N2CC(C)OC(C)C2)cc(OC)c1 (stereo not given),-23.1,72.5*,-5.6,82.2*,1.4,-1.7,16.0,15.2,
O=Cc1c(Sc2ccccn2)nc2ccccn2c1=O,24.3,53.0*,3.7,63.1*,-1.3,3.7,3.0,8.4,
O=S(=O)(c1cc(O)ccc1O)c1cccc2c(S(=O)(=O)c3cc(O)ccc3O)cccc12,7.6,9.3,-0.6,45.8*,-0.5,-3.5,23.9,51.7*,
O=C(N/N=C/c1cccnc1)c1cccc(S(=O)(=O)Nc2cccc(Cl)c2)c1,-3.5,4.2,7.1,6.0,-0.4,3.4,·,·,
O=C(O)CN1C(=O)/C(=C\c2ccccc2OCc2ccc(Cl)cc2Cl)SC1=S,-4.1,17.0,3.0,55.1*,0.1,-3.0,30.6*,45.4*,
CCC(=O)OC1(C)C(=O)C=C2C=C(CCCC(=O)OC)OC=C2C1=O (stereo not given),46.3*,70.3*,2.4,85.6*,-1.1,-31.1*,41.3*,74.9*,
Cn1nc(-c2ccc(Cl)cc2)nc2c(=O)n(C)c(=O)nc1-2,78.4*,90.3*,·,95.8*,6.3,-41.4*,94.3*,120.6*,
CCCCCC(=O)Cc1cc(O)cc2c1C(=O)Oc1cc(O)c(C(=O)O)c(CCCCC)c1O2,4.7,17.3,·,28.4,-1.9,-4.3,·,·,
COc1cc(CNCc2ccc(OC)cc2OC)cc(OC)c1,3.7,-3.5,-5.3,0.9,-0.9,1.5,·,·,
CN(C)S(=O)(=O)c1ccc(-c2csc(-c3cccnc3)n2)cc1,0.4,0.5,-0.5,2.7,3.0,0.4,·,·,
COc1cc(Oc2nc(C(F)(F)F)nc3ccccc23)ccc1C=O,-1.1,5.6,-0.8,7.7,-1.1,-0.6,·,·,
COc1nnc(-c2ccc(C)c(S(=O)(=O)NC(C)(C)CO)c2)c2ccccc12,-5.9,6.1,0.9,0.3,4.5,-0.1,·,·,
CC1(OC(=O)c2cnc3ccccc3n2)C(=O)C=C2C=C(C3CC3)OC=C2C1=O (stereo not given),113.8*,117.6*,·,129.8*,-5.6,-53.0*,80.7*,117.3*,
CCOC(=O)CSc1nc(N2CCOCC2)c2c(c1C#N)CC(C)(C)OC2,-0.2,-0.1,-0.1,-1.5,-1.4,1.0,·,·,
O=C(O)CN1C(=O)/C(=C\c2cc(Br)ccc2OCc2ccccc2F)SC1=S,-5.4,17.7,2.6,45.6*,3.2,-2.2,19.8,24.6,
Cc1cccc(N=C2NC(=O)/C(=C/C=C/c3ccco3)S2)c1,-5.7,-10.5,1.1,-16.4,2.2,2.9,·,·,
SMILES,GLD-1 TGE inh,BCLXL inh,IDE act,MCL1-BIM inh,IDE inh,MEX-5 binding,Bcl-xL conf,MCL1 inh confirm,others
Nc1cccc(C(=O)OCC(=O)Nc2cccc3c2C(=O)c2ccccc2C3=O)c1,47.0*,97.7*,5.9,118.5*,-3.5,-0.4,107.1*,146.2*,GLD-1 TGE cf=67.2*
Cc1ccc(N2C(=O)N(CC(=O)Nc3cc(F)ccc3C)C(=O)C2C)cc1 (stereo not given),1.9,2.5,3.1,2.4,-3.9,0.1,·,·,
COC(CNC(=O)c1ccc2c3c(onc13)-c1ccccc1C2=O)OC,+,+,-4.0,+,-1.1,?,+,+,
COc1ccc(NC(=O)/C=C/c2cccc(Br)c2)cn1,67.2*,90.6*,1.4,98.8*,-2.6,-33.4*,74.2*,85.5*,
O=C(NCCC1=CCCCC1)C(=O)NCc1ccncc1,46.7*,73.0*,-2.2,68.3*,6.1,0.6,9.0,-0.9,GLD-1 TGE cf=13.0
CC1(OC(=O)c2ccco2)C(=O)C=C2C=C(C3CC3)OC=C2C1=O (stereo not given),63.1*,75.0*,-0.3,79.4*,-0.6,-34.4*,39.7*,58.7*,
Cc1ccc(C)n1-c1cc([N+](=O)[O-])ccc1-n1ccnc1,-7.5,3.4,·,-1.1,0.1,·,·,·,
O=C(CCN1C(=O)C2CC=C(Cl)CC2C1=O)NCc1ccco1 (stereo not given),8.5,10.0,-2.2,12.0,7.8,-7.7,·,·,
Cc1ccc(/C=N/n2cnc3sc(-c4ccccc4)cc3c2=O)o1,65.0*,124.0*,0.6,66.7*,-1.3,-4.8,7.5,11.9,GLD-1 TGE cf=-1.7
CCN(CC)S(=O)(=O)c1ccc(N2CCOCC2)c(NS(=O)(=O)c2cc(C(C)(C)C)ccc2C)c1,3.1,7.4,-0.9,5.9,-1.1,-2.4,·,·,
COc1ccc(NC2CCCN(C(=O)c3cn(C)c4ccccc34)C2)cc1 (stereo not given),-0.9,4.1,-1.5,0.1,1.3,-0.5,·,·,
O=C(CN1C(=O)C2C3CCC(C3)C2C1=O)NCc1ccco1 (stereo not given),-2.9,5.9,6.9,52.8*,-2.5,3.8,7.2,8.5,
Cc1ccc(CNc2ccc3c(c2)OCO3)cc1,-7.0,139.5*,-4.0,158.6*,1.9,-0.7,106.0*,134.9*,
O=C(Nc1cccc(Cl)c1)C1C2C=CC3(O2)C1C(=O)N(CCCN1CCCCC1)C3C(=O)NC1CCCCC1 (stereo not given),7.1,3.7,3.7,1.5,3.2,0.0,·,·,
COc1cccc(OC)c1NC(=O)Cn1nc(C)c2ccccc2c1=O,2.5,-1.5,-1.5,-1.5,2.7,0.8,·,·,
